Experimental data reported in PubChem BioAssay (NCI).
The panel holds about 83,000 compounds, 20% with a hit somewhere; the sample as a whole holds those more often.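 The test compound was applied at a single concentration to cells in 96-well plates for 48 hours, and percent growth was recorded.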 Activity calls are given as the source filed them. How the source made its calls: active means growth percent below 10; inactive means the rest.

test system: SK-MEL-28 melanoma; test: NCI-60 one-dose screen, 48 h (100 = growth as untreated, 0 = no growth, -100 = all killed); details: 10 µM unless noted

| SMILES | growth |
| --- | --- |
| COCCOC(=O)C1=C(C)NC(=S)NC1c1ccc2c(c1)OCO2 (stereo not given) | 114% (inactive) |
| O=S(=O)(Nc1ccc(F)c(Cl)c1)c1ccc(-c2cnc(C3CC3)o2)cc1 | 62.5% (inactive) |
| NCCN1CCN(c2nccc(-c3ccc4ccccc4c3)n2)CC1 | -43.4% (active) |
| CCN(CC)Cc1cc(Nc2c3ccc(Cl)cc3nc3c(C)cccc23)ccc1O | -65.5% (active) |
| N#Cc1ccc(NC(=O)Nc2ccc(Cc3ccc(NC(=O)Nc4ccc(C#N)cc4)cc3)cc2)cc1 | 36.7% (inactive) |
| CCCCNc1ccc2c3c1cccc3c(=O)n1c3ccccc3nc21 | 103% (inactive) |
| O=C1O[C@H]([C@H](O)CO)C(O)=C1O | 117% (inactive) |
| CCC(=O)OCc1cccc(OC)c1 | 107% (inactive) |
| Cc1ccc2cnc(N)c(C#Cc3cncc(C(=O)Nc4ccc(CN5CCN(C)CC5)c(C(F)(F)F)c4)c3)c2c1 | -90.8% (active) |
| CC#Cc1nc2ccccc2c(=O)[nH]1 | 54.3% (inactive) |
| COc1cc2c(cc1O)CCc1cc(O)cc(OC)c1-2 | 100% (inactive) |
| CCCCCCCCCCCCS(=O)CC(C)O (stereo not given) | 102% (inactive) |
| CCN(CC)CCCNc1cccc2c(SCc3ccccc3)ccnc12 | 108% (inactive) |
| COc1ccc(/C=C2\N=C3Sc4cc(Cl)ccc4C(=O)N3C2=O)cc1 | 103% (inactive) |
| O=C1C(Cl)=C(Cl)C(=O)c2c1nc1n2CCCC1 | 113% (inactive) |
| CN1CCN(Cc2ccc(NC(=O)c3cncc(C#Cc4c(N)ncc5ccc(C#N)cc45)c3)cc2C(F)(F)F)CC1 | -78.7% (active) |
| Nc1nc(SCc2ccccc2)c2ncn(C3CCCC3)c2n1 | 141% (inactive) |
| COc1cc(NC(N)=NCC(C)(C)COc2ccc(C(F)(F)F)cc2)cnc1C#N | 85.5% (inactive) |
| CCCCCCCCCCCCCCCC(=O)OCC1OC(n2cnc3c(=S)nc(N)[nH]c32)C(OC(=O)CCCCCCCCCCCCCCC)C1OC(=O)CCCCCCCCCCCCCCC (stereo not given) | 130% (inactive) |
| O=[N+]([O-])c1cccc(-c2nc3sccn3c2-c2ccnc(NCCCNS(=O)(=O)c3ccc(Br)cc3)n2)c1 | 76.9% (inactive) |

| SMILES | growth |
| --- | --- |
| COc1ccc(-c2nc(Nc3cc(C)[nH]n3)c3ccccc3n2)cc1 | 61.5% (inactive) |
| O=C1Nc2c(ccc(Cl)c2Cl)/C1=C/c1cc(Br)c(O)c(Br)c1 | 58.3% (inactive) |
| Nc1nc2ccc(-c3nc4ccc5[nH]ncc5c4c4c3CCC4)cc2s1 | 44.5% (inactive) |
| Cc1cc(Cl)ccc1Nc1nc(C(F)(F)F)ccc1C(=O)N/N=C/c1ccc(F)cc1 | 34.1% (inactive) |
| COc1ccc(C(=O)COc2ccc(/C=C3\Oc4ccc(Cl)cc4C3=O)cc2)cc1 | 79.9% (inactive) |
| CC[C@@H](C)OC(=O)c1nn(C(C)=O)c2ccccc12 | 114% (inactive) |
| CCN(CC)c1ccc(/C=C/C2=[N+](C)c3ccccc3C2(C)C)cc1 | 42.9% (inactive) |
| CCCCCCCCCCCCCCCC[N+]1(CC)CCCC1 | -38.6% (active) |
| COc1cc(OC)c(/C=C/c2cc[n+](C)c3ccccc23)c(OC)c1 | 24.8% (inactive) |
| CC[C@H](Nc1nc(N)nc(C)c1C#N)c1nc2cccc(NCc3ccc(C(=O)NO)cc3)c2c(=O)n1-c1ccccc1 | -0.295% (active) |
| O=C(CN1CCOCC1)Nc1ccc(Cn2nnc3c2C(=O)c2nnn(Cc4ccc(NC(=O)CN5CCOCC5)cc4)c2C3=O)cc1 | -34.6% (active) |
| COc1ccc2[nH]c(=O)c(/C=C/C(=O)c3ccc(Nc4nccc(-c5ccc6ccccc6c5)n4)cc3)cc2c1 | 108% (inactive) |
| OC(c1cccc(C(F)(F)F)c1)c1cnccc1NC1CCCCCC1 (stereo not given) | -12.9% (active) |
| CNC(=O)c1cc(Oc2ccc3nc(NC(=O)Nc4ccc(CN5CCOCC5)c(C(F)(F)F)c4)sc3c2)ccn1 | 25.1% (inactive) |
| O=c1c2cccc3c(Nc4ccccn4)ccc(c32)c2nc3ccccc3n12 | 101% (inactive) |
| CC(C)[C@@H]1CC[C@]2(C(=O)NCCCCN=C(N)N)CC[C@]3(C)[C@H](CC[C@@H]4[C@@]5(C)CCC(=O)C(C)(C)[C@@H]5CC[C@]43C)[C@@H]12 | 15.6% (inactive) |
| Cc1ccc2c(c1)n([O-])c1cc(Cl)ccc1[n+]2=O | 133% (inactive) |
| CC(C)(C)n1cc(-c2ccnc(NCCCNS(=O)(=O)c3cccc4ccccc34)c2)c(-c2cccc(O)c2)n1 | -37.2% (active) |
| COc1ccc(-c2cc(=O)[nH]c3c(OC)c4ccccc4c(OC)c23)cc1 | 56.6% (inactive) |

test system: SK-MEL-2 melanoma; test: as above; details: 10 µM unless noted

| SMILES | growth |
| --- | --- |
| COCCOC(=O)C1=C(C)NC(=S)NC1c1ccc2c(c1)OCO2 (stereo not given) | 93% (inactive) |
| O=S(=O)(Nc1ccc(F)c(Cl)c1)c1ccc(-c2cnc(C3CC3)o2)cc1 | 38% (inactive) |
| NCCN1CCN(c2nccc(-c3ccc4ccccc4c3)n2)CC1 | 76.9% (inactive) |
| CCN(CC)Cc1cc(Nc2c3ccc(Cl)cc3nc3c(C)cccc23)ccc1O | -73.2% (active) |
| N#Cc1ccc(NC(=O)Nc2ccc(Cc3ccc(NC(=O)Nc4ccc(C#N)cc4)cc3)cc2)cc1 | 12.8% (inactive) |
| O=C1O[C@H]([C@H](O)CO)C(O)=C1O | 104% (inactive) |
| CCC(=O)OCc1cccc(OC)c1 | 111% (inactive) |
| Cc1ccc2cnc(N)c(C#Cc3cncc(C(=O)Nc4ccc(CN5CCN(C)CC5)c(C(F)(F)F)c4)c3)c2c1 | -62.1% (active) |
| CC#Cc1nc2ccccc2c(=O)[nH]1 | 45.4% (inactive) |
| COc1cc2c(cc1O)CCc1cc(O)cc(OC)c1-2 | 88.6% (inactive) |
| CCCCCCCCCCCCS(=O)CC(C)O (stereo not given) | 112% (inactive) |
| CCN(CC)CCCNc1cccc2c(SCc3ccccc3)ccnc12 | 114% (inactive) |
| O=C1C(Cl)=C(Cl)C(=O)c2c1nc1n2CCCC1 | 88.1% (inactive) |
| CN1CCN(Cc2ccc(NC(=O)c3cncc(C#Cc4c(N)ncc5ccc(C#N)cc45)c3)cc2C(F)(F)F)CC1 | 57.4% (inactive) |
| Nc1nc(SCc2ccccc2)c2ncn(C3CCCC3)c2n1 | 94.6% (inactive) |
| COc1cc(NC(N)=NCC(C)(C)COc2ccc(C(F)(F)F)cc2)cnc1C#N | 77.3% (inactive) |
| CCCCCCCCCCCCCCCC(=O)OCC1OC(n2cnc3c(=S)nc(N)[nH]c32)C(OC(=O)CCCCCCCCCCCCCCC)C1OC(=O)CCCCCCCCCCCCCCC (stereo not given) | 54.7% (inactive) |
| O=[N+]([O-])c1cccc(-c2nc3sccn3c2-c2ccnc(NCCCNS(=O)(=O)c3ccc(Br)cc3)n2)c1 | 47% (inactive) |

| SMILES | growth |
| --- | --- |
| COc1ccc(-c2nc(Nc3cc(C)[nH]n3)c3ccccc3n2)cc1 | 59.7% (inactive) |
| O=C1Nc2c(ccc(Cl)c2Cl)/C1=C/c1cc(Br)c(O)c(Br)c1 | 73.2% (inactive) |
| Nc1nc2ccc(-c3nc4ccc5[nH]ncc5c4c4c3CCC4)cc2s1 | 21.5% (inactive) |
| Cc1cc(Cl)ccc1Nc1nc(C(F)(F)F)ccc1C(=O)N/N=C/c1ccc(F)cc1 | -5.51% (active) |
| COc1ccc(C(=O)COc2ccc(/C=C3\Oc4ccc(Cl)cc4C3=O)cc2)cc1 | 71.1% (inactive) |
| CC[C@@H](C)OC(=O)c1nn(C(C)=O)c2ccccc12 | 107% (inactive) |
| CCN(CC)c1ccc(/C=C/C2=[N+](C)c3ccccc3C2(C)C)cc1 | -1.48% (active) |
| CCCCCCCCCCCCCCCC[N+]1(CC)CCCC1 | -59.2% (active) |
| COc1cc(OC)c(/C=C/c2cc[n+](C)c3ccccc23)c(OC)c1 | -8.65% (active) |
| CC[C@H](Nc1nc(N)nc(C)c1C#N)c1nc2cccc(NCc3ccc(C(=O)NO)cc3)c2c(=O)n1-c1ccccc1 | 27.8% (inactive) |
| COc1ccc2[nH]c(=O)c(/C=C/C(=O)c3ccc(Nc4nccc(-c5ccc6ccccc6c5)n4)cc3)cc2c1 | 102% (inactive) |
| OC(c1cccc(C(F)(F)F)c1)c1cnccc1NC1CCCCCC1 (stereo not given) | 43% (inactive) |
| CNC(=O)c1cc(Oc2ccc3nc(NC(=O)Nc4ccc(CN5CCOCC5)c(C(F)(F)F)c4)sc3c2)ccn1 | 32.9% (inactive) |
| O=c1c2cccc3c(Nc4ccccn4)ccc(c32)c2nc3ccccc3n12 | 80.5% (inactive) |
| CC(C)[C@@H]1CC[C@]2(C(=O)NCCCCN=C(N)N)CC[C@]3(C)[C@H](CC[C@@H]4[C@@]5(C)CCC(=O)C(C)(C)[C@@H]5CC[C@]43C)[C@@H]12 | 83.3% (inactive) |
| Cc1ccc2c(c1)n([O-])c1cc(Cl)ccc1[n+]2=O | 92.5% (inactive) |
| CC(C)(C)n1cc(-c2ccnc(NCCCNS(=O)(=O)c3cccc4ccccc34)c2)c(-c2cccc(O)c2)n1 | 30.1% (inactive) |
| COc1ccc(-c2cc(=O)[nH]c3c(OC)c4ccccc4c(OC)c23)cc1 | 27.6% (inactive) |
